For eleven compounds, composite z-score and z-score results are on record in PubChem BioAssay.

Experiment [1] can be described thus: anti-His antibody binders, primary screen, artefact control for SMM control protein annotation, biochemical, small-molecule microarray, 635 nm fluorescence (AID 1128).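 Also: score merges feature fluorescence with signal-to-noise for each printed compound spot.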 Conditions: anti-His Alexa647 antibody binding, higher = more signal.
The subject of experiment [2] is Human papillomavirus type 1a E7 protein (residues 1-88). In words: HPV1a E7 small-molecule binders, primary screen, biochemical, small-molecule microarray, residues 1-88, 635 nm (AID 1129). The conditions noted are these: small-molecule microarray binding, fluorescence 635 nm; higher = more signal.
Experiment [3] addresses Focal adhesion kinase 1 (Homo sapiens) (UniProt Q05397). The experiment can be described thus: small-molecule microarray binders of FAK, primary screen, biochemical, 635/667 nm fluorescence, BSA, DTT (AID 1130).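 Also: composite of spot emission at 667 nm and signal to noise over triplicate slides.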 The conditions noted are these: PTK2 binding, 635 nm fluorescence, higher = more signal.
The test system of experiment [4] is Fibrinogen (Alexa647-labelled). In words: fibrinogen binders on compound microarrays, profiling panel, artefact control for SMM control-protein annotation, biochemical, small-molecule microarray, 635/667 nm fluorescence (AID 1131).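 Also: z-score merges 667 nm fluorescence with per-spot signal-to-noise over triplicate slides.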 The conditions noted are these: fibrinogen-A647 binding fluorescence, higher = more signal.
The target of experiment [5] is Follistatin (Homo sapiens) (UniProt P19883). In words: follistatin binders on small-molecule microarrays, primary screen, biochemical, small-molecule microarray, 635/667 nm fluorescence (AID 1132). The conditions noted are these: FST binding, 635 nm fluorescence, higher = more signal.
The target in experiment [6] is Fibroblast growth factor 2 (Homo sapiens) (UniProt P09038). In words: FGF2 binders on small-molecule microarrays, primary screen, biochemical, small-molecule microarray, 635/667 nm fluorescence (AID 1133). Conditions: small-molecule microarray binding, FGF2, fluorescence 635/667; higher = more signal.
A short description of experiment [7]: mitochondrial membrane potential change in A549 cells, profiling panel, cell-based, JC-1 fluorescence, basal, 24 h, 100 nL (AID 1138).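 Also: A549 lung adenocarcinoma cells under basal conditions with no added stimulus; test concentration not given here.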 The conditions noted are these: higher = more signal.
The test system of the next experiment is Lefty1. In words: Lefty1 binders on small-molecule microarrays, primary screen, biochemical, small-molecule microarray, 635/667 nm fluorescence (AID 1139). Conditions: small-molecule microarray binding, fluorescence 635/667; higher = more signal.
In experiment [8] the test system is wheat germ agglutinin (Triticum aestivum), Alexa647-labelled. The experiment can be described thus: wheat germ agglutinin binders on compound microarrays, profiling panel, artefact control for SMM control-protein annotation, biochemical, small-molecule microarray, 635/667 nm fluorescence (AID 1140).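 Also: score merges 667 nm feature emission with signal to noise over triplicate slides.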 Conditions: WGA-A647 binding, 635 nm fluorescence, higher = more signal.

For experiment [9], the target named is Luciferin 4-monooxygenase (Photinus pyralis) (UniProt P08659). In words: firefly luciferase enzyme inhibitors, primary screen, biochemical, luminescence, purified enzyme, 2006 set (AID 1141).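 Also: cell-free assay with purified firefly luciferase at 100 ng per well in PBS; test concentration not given here.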 The conditions noted are these: SteadyGlo luminescence, 30 min, higher = more signal, called active from +8 up or from −8 down.

Each structure is given as a SMILES string. Activity calls are given as the source filed them.

Fibroblast growth factor 2 (Homo sapiens), sequence (P09038 whole entry, looked up): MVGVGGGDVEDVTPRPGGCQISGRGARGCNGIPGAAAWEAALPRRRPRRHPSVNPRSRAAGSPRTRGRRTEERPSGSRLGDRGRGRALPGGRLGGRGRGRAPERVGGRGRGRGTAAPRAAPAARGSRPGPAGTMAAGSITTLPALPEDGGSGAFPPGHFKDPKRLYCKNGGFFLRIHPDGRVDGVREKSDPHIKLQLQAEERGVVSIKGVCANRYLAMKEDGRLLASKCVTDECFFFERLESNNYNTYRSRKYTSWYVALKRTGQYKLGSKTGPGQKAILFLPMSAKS
Luciferin 4-monooxygenase (Photinus pyralis), sequence (P08659 whole entry, looked up): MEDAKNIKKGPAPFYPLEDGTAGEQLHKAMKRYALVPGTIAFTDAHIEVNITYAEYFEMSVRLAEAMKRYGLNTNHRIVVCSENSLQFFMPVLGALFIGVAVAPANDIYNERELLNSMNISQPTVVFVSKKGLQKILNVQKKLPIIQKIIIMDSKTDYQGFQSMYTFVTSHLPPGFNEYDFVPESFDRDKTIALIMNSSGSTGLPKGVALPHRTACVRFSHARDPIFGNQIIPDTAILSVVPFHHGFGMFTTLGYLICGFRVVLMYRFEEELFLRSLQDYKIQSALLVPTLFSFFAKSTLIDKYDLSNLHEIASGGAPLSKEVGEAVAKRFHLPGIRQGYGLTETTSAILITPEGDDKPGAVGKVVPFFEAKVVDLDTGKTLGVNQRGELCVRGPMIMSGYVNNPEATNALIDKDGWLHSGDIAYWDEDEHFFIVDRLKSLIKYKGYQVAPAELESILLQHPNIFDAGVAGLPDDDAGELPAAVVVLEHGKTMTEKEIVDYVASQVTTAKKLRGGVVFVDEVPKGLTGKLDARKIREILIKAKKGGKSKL
Follistatin (Homo sapiens), sequence (P19883 whole entry, looked up): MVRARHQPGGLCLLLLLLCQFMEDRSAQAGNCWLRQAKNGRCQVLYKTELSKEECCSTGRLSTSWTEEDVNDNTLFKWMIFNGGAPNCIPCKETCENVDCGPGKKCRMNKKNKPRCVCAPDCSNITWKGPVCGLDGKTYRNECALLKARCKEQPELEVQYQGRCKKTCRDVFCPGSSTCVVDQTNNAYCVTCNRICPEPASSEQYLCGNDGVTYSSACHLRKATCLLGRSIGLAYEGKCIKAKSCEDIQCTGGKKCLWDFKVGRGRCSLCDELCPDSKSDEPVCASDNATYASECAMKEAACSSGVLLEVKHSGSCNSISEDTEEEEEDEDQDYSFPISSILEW
Focal adhesion kinase 1 (Homo sapiens), sequence (Q05397 whole entry, looked up): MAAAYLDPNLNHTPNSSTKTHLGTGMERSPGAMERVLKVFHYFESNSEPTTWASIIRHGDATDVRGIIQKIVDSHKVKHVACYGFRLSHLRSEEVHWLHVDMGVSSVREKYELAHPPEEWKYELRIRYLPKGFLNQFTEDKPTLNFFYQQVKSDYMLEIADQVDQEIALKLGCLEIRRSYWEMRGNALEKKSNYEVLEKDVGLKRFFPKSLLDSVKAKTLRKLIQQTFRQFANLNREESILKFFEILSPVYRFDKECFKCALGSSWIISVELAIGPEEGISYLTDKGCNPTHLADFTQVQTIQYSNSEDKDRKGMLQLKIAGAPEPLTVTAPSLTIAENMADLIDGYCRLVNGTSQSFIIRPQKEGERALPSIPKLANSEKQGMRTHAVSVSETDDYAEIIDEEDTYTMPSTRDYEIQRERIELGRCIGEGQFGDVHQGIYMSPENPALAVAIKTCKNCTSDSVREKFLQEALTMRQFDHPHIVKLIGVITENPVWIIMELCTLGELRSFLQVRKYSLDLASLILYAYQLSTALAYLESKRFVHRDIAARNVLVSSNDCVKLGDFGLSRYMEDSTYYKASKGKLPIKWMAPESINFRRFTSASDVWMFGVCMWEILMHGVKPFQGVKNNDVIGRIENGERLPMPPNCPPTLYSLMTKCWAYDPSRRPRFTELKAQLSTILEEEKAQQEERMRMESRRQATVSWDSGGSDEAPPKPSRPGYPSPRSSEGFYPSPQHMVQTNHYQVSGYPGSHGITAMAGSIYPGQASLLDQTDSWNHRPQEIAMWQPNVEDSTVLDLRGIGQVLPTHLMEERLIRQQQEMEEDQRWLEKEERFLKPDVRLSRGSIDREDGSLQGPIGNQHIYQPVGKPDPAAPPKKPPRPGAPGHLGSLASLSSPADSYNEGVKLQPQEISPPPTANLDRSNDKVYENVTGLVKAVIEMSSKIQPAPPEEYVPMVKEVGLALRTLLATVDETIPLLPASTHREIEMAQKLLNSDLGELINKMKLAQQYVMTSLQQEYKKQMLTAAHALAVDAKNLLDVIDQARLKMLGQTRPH

As for `COC(=O)[C@@]1(Cc2ccccc2)[C@H]2c3cc(C(=O)N(C)C)n(CCn4cc([N+](=O)[O-])nc4C)c3C[C@H]2CN1C(=O)c1ccccc1`, the composite z-score is 0.735 in experiment [1]; 0.858 in [2]; 1.39 in experiment [3]; 0.989 in experiment [4]; 0.387 in [5]; -0.163 in experiment [6]. Also, the figures for the composite z-score (in the experiment with Lefty1; in experiment [8]) were 0.216 and 1.1, respectively. For the same compound, the z-score in experiment [7] is -0.22; in [9], -0.0637 (inactive).
`CCN(CC)c1ccc(N2CC=CC34O[C@@H]5/C=C\CCC(C)OC(=O)C5[C@H]3C(=O)N(C(C)CO)[C@@H]4C2=O)cc1` (stereo not given in full): the composite z-score was -0.361 in experiment [1]; -0.935 in [2]; 0.212 in [3]; -0.145 in experiment [4]; 0.565 in experiment [5]; -0.0619 in [6]. The composite z-score with Lefty1 was 0.321; in experiment [8], -0.663. For the same compound, the figures for the z-score in [7] and in experiment [9] were 0.723 and -1.5 (inactive), respectively.
In the case of `COc1cc2c(cc1O)C(c1cccs1)N(Cc1sc3ccccc3c1Cl)CC2` (stereo not given), the composite z-score in experiment [1] was 2.64; in experiment [2], 1.28; in experiment [3], 0.379; in experiment [4], 1.01; in experiment [5], 1.14; in [6] it was 0.841. The composite z-score worked out at 0.72 with Lefty1 and 1.19 in experiment [8]. The results for the z-score in [7] and in [9] were -0.702 and -0.42 (inactive), respectively.
Take `[N-]=[N+]=Nc1ccccc1[C@@H]1OC(c2ccc(OCCCO)cc2)=N[C@]1(Cc1ccccc1)C(=O)NCc1ccccc1`: the composite z-score worked out at 1.27 in experiment [1]; 1.17 in [2]; 0.763 in experiment [3]; 0.798 in [4]; 0.852 in [5]; 0.409 in experiment [6]. The figures for the composite z-score (with Lefty1; in experiment [8]) were 0.491 and 1.36, respectively. The z-score is -1.63 in experiment [7] and -5.74 (inactive) in experiment [9].
Consider `Cc1ccc(S[C@]2(C(=O)NC(C)C)CC(=O)N(Cc3ccccc3Cl)[C@@H]2c2ccc(CO)cc2)cc1`, for which the composite z-score in [1] was 0.568; in experiment [2], 0.424; in experiment [3] it was -0.092; in [4], 0.54; in experiment [5] it was -0.568; in experiment [6] it was -1.27. Further, the composite z-score in the experiment with Lefty1 was -1.56; in experiment [8], 0.762. Moreover, the z-score was -0.718 in [7] and -0.426 (inactive) in [9].
As for `COc1ccc(C(=O)Nc2cccc(CN3C(=O)[C@@]4(O[C@@H](CC(=O)N(CCO)Cc5ccccc5)[C@H]([Si](C)(C)c5ccc(OC)cc5)[C@H]4C)c4ccccc43)c2)cc1`, the composite z-score in experiment [1] is 0.696; in [2], 1.01; in experiment [3] it was 0.16; in experiment [4], 0.193; in [5], 0.99; in experiment [6], 1.08. Also, the composite z-score is 1.18 with Lefty1 and 0.289 in experiment [8]. The z-score in [7] was -0.106; in experiment [9] it was -1.75 (inactive).
With `C=C(COC)/C(=C/C[C@H](OC(C)=O)c1cccc(OCCO)c1)c1cnc2ccccc2c1`, the composite z-score in experiment [1] was 0.18; in experiment [2] it was 1.02; in [3] it was -0.105; in experiment [4] it was 0.246; in experiment [5] it was 1.46; in experiment [6] it was 1.57. In addition, the composite z-score in the experiment on Lefty1 came out at 1.53; in experiment [8], 1.14. In addition, the z-score is 1.05 in experiment [7] and -1.06 (inactive) in experiment [9].
Regarding `CCCNC(=O)[C@@]1(Sc2ccc(C)cc2)CC(=O)N(C2CCCCC2)[C@@H]1c1ccc(CO)cc1I`, the composite z-score was 1.53 in [1]; 1.2 in experiment [2]; 0.996 in [3]; 0.146 in [4]; -0.182 in [5]; 0.128 in experiment [6]. Moreover, the composite z-score was -0.351 in the experiment on Lefty1 and 0.73 in [8]. For the same compound, the z-score in [7] is 1.04; in [9], -0.0779 (inactive).
In the case of `O=C1O[C@H](c2ccccc2)[C@H](c2ccccc2)N2[C@H]1[C@@H](C(=O)N1CCCCCCC1)[C@]1(C(=O)Nc3ccc(C#CC4(O)CCCCCC4)cc31)[C@H]2c1ccccc1OCCO`, the composite z-score in experiment [1] is 2.25; in experiment [2], 1.35; in experiment [3], 3.94; in experiment [4], 0.713; in experiment [5], 1.62; in [6] it was 0.121. Further, the composite z-score in the experiment on Lefty1 came out at 1.92; in experiment [8], 1.71. Moreover, the values for the z-score in experiment [7] and in [9] were 0.589 and 1.03 (inactive), respectively.
`C[C@]1(C(=O)NCCN2CCOCC2)c2ccccc2C(=O)N(Cc2cc(F)cc(C(F)(F)F)c2)[C@H]1c1ccc(CO)cc1`: the composite z-score in experiment [1] was 3.12; in experiment [2], 0.917; in experiment [3] it was 0.746; in experiment [4] it was 0.91; in experiment [5], 0.89; in experiment [6], -0.0787. Further, the composite z-score in the experiment with Lefty1 came to 0.443; in experiment [8] it was 0.294. The z-score was 0.815 in [7] and 1.05 (inactive) in [9].
Take `CN1C(=O)[C@@]2(Cc3ccccc3)N=C(c3ccc(OCCCO)cc3)O[C@H]2c2ccccc21`: the composite z-score in experiment [1] worked out at 1.32; in experiment [2], 1.22; in experiment [3], 0.241; in [4] it was 0.619; in experiment [5], 1.48; in experiment [6], 1.25. For the same compound, the composite z-score was 0.941 in the experiment with Lefty1 and 0.3 in experiment [8]. The z-score in experiment [7] is 0.558; in [9] it was -6.41 (inactive).
